Consider 17 molecules from PubChem BioAssay.

SMILES strings stand for the structures. Calls of active or inactive are those of the source. Unless noted, no rule for the calls is given here.

In experiment [1] the test system is XIP peptide (Xip251-270) binding. Kind of experiment: small-molecule binders of XIP peptide, primary screen, biochemical, small-molecule microarray, fluorescence 635/667 nm, 0.1 µg/mL protein (AID 1182). The settings on record: fluorescent protein binding, 635 nm, higher = more signal, called active from +8 up or from −8 down.
For another experiment, the system named is XIP peptide (Xip251-270). Kind of experiment: small-molecule binders of XIP peptide, primary screen, biochemical, small-molecule microarray, fluorescence 635/667 nm, 0.5 µg/mL protein (AID 1183). The conditions noted are these: small-molecule microarray binding, fluorescence 635 nm; higher = more signal.
Experiment [2] can be described thus: Plasmodium falciparum growth inhibition, primary screen, strain 3D7, DAPI fluorescence, 100 nL (AID 1184).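 Also: parasites grown inside human red blood cells in medium with human serum.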 The settings on record: P. falciparum 3D7 growth, 3 d, higher = more signal.
The target in experiment [3] is Homeobox protein Hox-A13 (Mus musculus) (UniProt Q62424). As to the kind of experiment: inhibitors of HoxA13-DNA binding, primary screen, biochemical, fluorescence polarization, labeled oligonucleotide (AID 1185). The settings on record: 15 min, higher = more signal, called active from +8 up or from −8 down. A general note: In fluorescence polarisation assays a small probe gives low polarisation when free and higher when bound to something large.

Experiment [4] in a line: inhibitors of hydroxyurea-induced Chk1 phosphorylation, primary screen, imaging, HeLa, phospho-Chk1 antibody, percent positive cells (AID 1186). The settings on record: hydroxyurea-induced phospho-Chk1 immunofluorescence imaging, higher = more signal.
Experiment [5] is described as follows: inhibitors of hydroxyurea-induced Chk1 phosphorylation, primary screen, imaging, HeLa, phospho-Chk1 nuclear intensity (AID 1187). The settings on record: hydroxyurea-induced phospho-Chk1 immunofluorescence imaging, higher = more signal.

Homeobox protein Hox-A13 (Mus musculus), sequence (Q62424 whole entry, looked up): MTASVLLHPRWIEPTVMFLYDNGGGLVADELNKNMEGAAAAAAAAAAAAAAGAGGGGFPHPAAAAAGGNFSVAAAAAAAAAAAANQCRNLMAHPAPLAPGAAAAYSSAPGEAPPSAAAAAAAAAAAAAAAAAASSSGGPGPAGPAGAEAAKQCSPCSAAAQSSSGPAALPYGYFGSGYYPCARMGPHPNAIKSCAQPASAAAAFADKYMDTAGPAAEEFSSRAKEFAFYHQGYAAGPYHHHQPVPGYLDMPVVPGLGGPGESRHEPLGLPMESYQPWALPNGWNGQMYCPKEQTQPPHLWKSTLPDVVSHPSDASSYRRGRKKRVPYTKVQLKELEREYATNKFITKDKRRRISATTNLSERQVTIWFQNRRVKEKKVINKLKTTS

As to `COc1ccc(NC(=O)O[C@H]2[C@H](OC(=O)Nc3ccccc3)[C@@H](OC(=O)Nc3ccccc3)[C@@H](OC)O[C@@H]2CO)cc1`, the composite z-score is 0.551 (inactive) in experiment [1] and 0.925 in the experiment with XIP peptide (Xip251-270). Moreover, the z-score in experiment [2] was -2.47; in experiment [3], -6.22 (inactive); in experiment [4] it was -0.454 (inactive); in experiment [5], -0.429 (inactive).
For the molecule `[N-]=[N+]=NCc1ccccc1C[C@@]1(C(=O)N2CCCCC2)N=C(c2ccc(OCCCO)cc2)O[C@@H]1c1ccccc1`, the figures for the composite z-score (in experiment [1]; in the experiment with XIP peptide (Xip251-270)) were -0.194 (inactive) and 0.434, respectively. In addition, the z-score in experiment [2] was -2.38; in experiment [3], -4.86 (inactive); in experiment [4], -0.219 (inactive); in experiment [5] it was -0.234 (inactive).
Turning to `Cc1ccc(S[C@]2(C(=O)O)CC(=O)N(Cc3ccccc3Cl)[C@@H]2c2ccc(CO)cc2I)cc1`, the composite z-score was -0.62 (inactive) in experiment [1] and 0.261 in the experiment on XIP peptide (Xip251-270). Also, the z-score was 0.204 in experiment [2], -2.54 (inactive) in experiment [3], 0.0343 (inactive) in experiment [4] and 0.0261 (inactive) in experiment [5].
As to `COc1ccc(-c2nc(-c3ccccc3)c3c(c2C)CO[Si]3(C(C)C)C(C)C)cn1`, the results for the composite z-score (in experiment [1]; in the experiment on XIP peptide (Xip251-270)) were -0.447 (inactive) and -0.447, respectively. Also, the z-score in experiment [2] is 0.193; in experiment [3], -3.37 (inactive); in experiment [4] it was 0.0411 (inactive); in experiment [5], 0.126 (inactive).
For the molecule `COCCOC(=O)N1C(=O)[C@@]2(c3cc(C#CC4=CCCCC4)ccc31)[C@H](C(N)=O)[C@H]1C(=O)O[C@H](c3ccccc3)[C@H](c3ccccc3)N1[C@@H]2c1ccccc1OCCO`, the composite z-score was 0.859 (inactive) in experiment [1] and 0.823 in the experiment on XIP peptide (Xip251-270). The z-score in experiment [2] is -2.03; in experiment [3] it was -1.26 (inactive); in experiment [4] it was -0.176 (inactive); in experiment [5] it was -0.46 (inactive).
As to `CC(C)N1C(=O)C[C@@](C(=O)NCCCN(C)C)(c2ccc([N+](=O)[O-])cc2)[C@H]1c1ccc(CO)cc1`, the figures for the composite z-score (in experiment [1]; in the experiment on XIP peptide (Xip251-270)) were -0.324 (inactive) and 0.51, respectively. Further, the z-score in experiment [2] is 0.0784; in experiment [3], -2.62 (inactive); in experiment [4] it was 0.414 (inactive); in experiment [5] it was 0.273 (inactive).
Turning to `COCCOC(=O)N1C(=O)[C@@]2(c3cc(C#Cc4ccc(OC)cc4)ccc31)[C@H](c1ccc(O)cc1)N1[C@H](c3ccccc3)[C@H](c3ccccc3)OC(=O)[C@H]1[C@@H]2C(=O)N1CCCCCCC1`, the composite z-score in experiment [1] was 0.711 (inactive); in the experiment with XIP peptide (Xip251-270), 0.436. Moreover, the z-score in experiment [2] was -1.55; in experiment [3] it was 1.36 (inactive); in experiment [4] it was -0.0871 (inactive); in experiment [5] it was -0.171 (inactive).
`[N-]=[N+]=NCc1ccccc1[C@H]1OC(c2ccc(OCCCO)cc2)=N[C@@]1(CCS(=O)(=O)c1ccccc1)C(=O)NCC(O)CO` (some centres not stated): the composite z-score in experiment [1] was 1.2 (inactive); in the experiment with XIP peptide (Xip251-270), 0.781. For the same molecule, the z-score in experiment [2] was -2.41; in experiment [3] it was -2.82 (inactive); in experiment [4] it was -0.0433 (inactive); in experiment [5], 0.0231 (inactive).
As to `C=CCNC(=O)[C@H]1[C@@H]2C(=O)O[C@@H](c3ccccc3)[C@@H](c3ccccc3)N2[C@@H](c2ccc(O)cc2)[C@]12C(=O)Nc1ccc(C#CC3(O)CCCCCC3)cc12`, the composite z-score in experiment [1] was 0.692 (inactive); with XIP peptide (Xip251-270), 0.466. For the same molecule, the z-score in experiment [2] was -0.372; in experiment [3], -3.96 (inactive); in experiment [4], -0.165 (inactive); in experiment [5] it was -0.244 (inactive).
Turning to `[N-]=[N+]=Nc1ccccc1[C@H]1OC(c2ccc(OCCCO)cc2)=N[C@@]1(Cc1ccccc1)C(=O)N1CCCCC1`, the results for the composite z-score (in experiment [1]; with XIP peptide (Xip251-270)) were 0.391 (inactive) and 0.664, respectively. For the same molecule, the z-score in experiment [2] was -1.95; in experiment [3], -2.71 (inactive); in experiment [4] it was -0.549 (inactive); in experiment [5], -0.463 (inactive).
For `COC(=O)[C@@]1(Cc2ccc(OC)cc2)[C@@H]2C(=CC(=O)[C@H]2CC(=O)C(=O)N(C)C)CN1C(=O)c1ccccc1`, the composite z-score in experiment [1] was 0.0312 (inactive); in the experiment with XIP peptide (Xip251-270), 0.739. The z-score was -1.73 in experiment [2], -3.95 (inactive) in experiment [3], -0.246 (inactive) in experiment [4] and -0.0503 (inactive) in experiment [5].
Regarding `C=CC1c2cc(O)c(OC)cc2CCN1Cc1cc2c(cc1Br)OCO2` (configuration not stated), the composite z-score in experiment [1] was 1.31 (inactive); in the experiment on XIP peptide (Xip251-270), 0.962. Moreover, the z-score in experiment [2] is -2.14; in experiment [3] it was -5.73 (inactive); in experiment [4], -0.103 (inactive); in experiment [5] it was -0.0965 (inactive).
On to `COCCOC(=O)N1C(=O)[C@@]2(c3cc(C#CC4=CCCCC4)ccc31)[C@H](C(=O)N1CCCCCCC1)[C@H]1C(=O)O[C@H](c3ccccc3)[C@H](c3ccccc3)N1[C@@H]2c1ccc(O)cc1`, for which the composite z-score in experiment [1] was 0.179 (inactive); in the experiment with XIP peptide (Xip251-270) it was 0.695. In addition, the z-score in experiment [2] was -1.72; in experiment [3] it was 2.25 (inactive); in experiment [4] it was -0.525 (inactive); in experiment [5], -0.932 (inactive).
For the molecule `O=C(NCCCCCNC(=O)/C(Cc1ccccc1)=N/O)OCc1ccccc1`, the composite z-score in experiment [1] was -0.333 (inactive); in the experiment with XIP peptide (Xip251-270), 0.132. Also, the z-score is -1.94 in experiment [2], -4.08 (inactive) in experiment [3], -0.466 (inactive) in experiment [4] and 0.238 (inactive) in experiment [5].
In the case of `COc1ccc(C#Cc2ccc3c(c2)[C@]2(C(=O)N3)[C@H](c3ccc(O)cc3)N3[C@H](c4ccccc4)[C@H](c4ccccc4)OC(=O)[C@H]3[C@@H]2C(=O)O)cc1`, the composite z-score in experiment [1] is -0.101 (inactive); in the experiment with XIP peptide (Xip251-270), 0.83. The z-score in experiment [2] is -1.23; in experiment [3] it was -5.22 (inactive); in experiment [4] it was -0.368 (inactive); in experiment [5] it was -0.664 (inactive).
As for `C[C@]1(C(=O)NC2CC2)c2ccccc2C(=O)N(Cc2ccccc2)[C@H]1c1ccc(CO)cc1`, the values for the composite z-score (in experiment [1]; with XIP peptide (Xip251-270)) were -0.0942 (inactive) and -0.227, respectively. The z-score in experiment [2] is -1.62; in experiment [3], -1.31 (inactive); in experiment [4] it was -0.483 (inactive); in experiment [5], -0.567 (inactive).
Regarding `CCOC(=O)[C@H]1[C@@H]2C(=O)N3CCC[C@H]3[C@H](O[Si](C(C)C)(C(C)C)C(C)C)[C@H]2C=C2CCN(S(=O)(=O)c3ccc(C)cc3)C[C@H]21`, the composite z-score in experiment [1] was 0.0514 (inactive); in the experiment on XIP peptide (Xip251-270), 0.589. The z-score was -2.23 in experiment [2], -4.48 (inactive) in experiment [3], 0.186 (inactive) in experiment [4] and -0.0427 (inactive) in experiment [5].
